PubChem BioAssay AID1851 (National Center for Advancing Translational Sciences (NCATS), 2009)
The whole screen tested about 16,000 compounds, of which about 2,600 (16%) were called active. Roughly 20% stayed inconclusive and do not appear here. Calls come from the whole dose curve; as a rule, active = well fitted curve in the direction sought with a large enough effect; inconclusive = small, poorly fitted or top-dose-only effect, or effect the other way; inactive = no such curve, though single readings can be large or run the other way. Not all results are given here. A structure can be active in one record and inactive in another.

Molecular target: Cytochrome P450 2D6 (Homo sapiens) (UniProt P10635)
Assay: Cytochrome panel assay with activity outcomes
Details: recombinant CYP, pro-luciferin dealkylation, luminescence, p450-cyp2d6; series mostly up to 57.1 µM; activity, negative = inhibition: at the top concentration
% is set by controls: 0 for no effect and ±100 for the full control effect.

Cytochrome P450 2D6 (Homo sapiens), sequence (P10635 whole entry, looked up): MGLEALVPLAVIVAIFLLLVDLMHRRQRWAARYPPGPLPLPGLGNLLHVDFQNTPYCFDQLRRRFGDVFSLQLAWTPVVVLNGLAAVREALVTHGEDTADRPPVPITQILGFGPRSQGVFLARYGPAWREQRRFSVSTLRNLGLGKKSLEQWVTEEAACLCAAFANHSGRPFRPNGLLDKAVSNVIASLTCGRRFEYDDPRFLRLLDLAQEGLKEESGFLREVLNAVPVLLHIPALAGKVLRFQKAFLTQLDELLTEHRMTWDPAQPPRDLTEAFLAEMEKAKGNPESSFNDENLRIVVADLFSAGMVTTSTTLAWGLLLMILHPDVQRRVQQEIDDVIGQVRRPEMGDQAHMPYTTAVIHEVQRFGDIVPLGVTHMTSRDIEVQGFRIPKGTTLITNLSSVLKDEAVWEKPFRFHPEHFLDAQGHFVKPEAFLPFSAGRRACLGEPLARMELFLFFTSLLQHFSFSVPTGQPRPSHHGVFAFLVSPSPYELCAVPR

activity, negative = inhibition, inactive:
CN1Cc2c(C(=O)OC(C)(C)C)ncn2-c2ccsc2C1=O -3.58%
COc1ccc2c(c1[N+](=O)[O-])CCC/C2=N/OC(=O)c1ccccc1SC -3.18%
Cc1c(Br)cc(C(=O)NC2CCCCC2)c(C)c1C -8.72%
Cc1cc(C)cc(C(=O)N(C)[C@H](Cc2ccc(-c3ccccc3)cc2)C(=O)N[C@@H](Cc2c[nH]c3ccccc23)C(=O)O)c1 -5.77%
Cc1cc(NC(=O)c2ccccc2Cl)c(C(C)C)cc1O 0.495%
Cc1noc(C)c1-c1nc(N2CCOCC2)c2ccccc2n1 -9.56%
Nc1nc(=S)[nH]c2c1C1(CCCC1)Cc1ccccc1-2 0.13%
O=C(c1cc(Cl)c(=O)n(Cc2ccc(Cl)cc2)c1)N1CCOCC1 -10.6%
Cn1c(CCC(=O)Nc2ccc(N3CCOCC3)cc2)nc(=O)c2ccccc21 -12.1%
CCSc1nnc(-c2ccccc2NC(C)=O)c(=O)[nH]1 -26.1%
CC(=O)NS(=O)(=O)c1ccc(NC(=S)NC(=O)C(C)(C)C)cc1 8.65%
CC(C)[C@H](Sc1nc(N)nc2nc[nH]c12)C(=O)O 2.46% [at 11.4 µM]
CC(C)(C)C(=O)OCc1cn(-c2ccc(Cl)cc2)nn1 -28.8%
Cc1n[nH]c(C)c1S(=O)(=O)N1CCOCC1 13.9%
[O-][N+](CCO)(CCO)c1ncnc2nc[nH]c12 -0.262% [at 11.4 µM]
O=C(CSc1nc2ccccc2s1)c1sc2sc3ccccc3[n+]2c1O -14.5% [at 11.4 µM]
C[C@H](C(=O)c1ccccc1)[C@@H](c1ccccc1)N1CCOCC1 -5.64% [at 11.4 µM]
COc1ccccc1CNc1cc(-c2cccc(C#N)c2)ncn1 -3.17%
O=C(O)CN(CCOCCOCCN(CC(=O)O)CC(=O)O)CC(=O)O -4.91%
COc1ccc(NC(=O)C2c3cc(OC)c(OC)cc3C(=O)N(C)C2c2cccnc2)cc1OC (stereo unspecified) -3%
N#CCCn1c(=O)c(-c2ccc(Cl)cc2)nc2cnc(Oc3cccc(Cl)c3)nc21 8.48%
O=c1cc(-c2ccccc2)oc2cc(O)c(O)c(O)c12 -2.03%
O=C1NCCCC1C(=O)Nc1ccccc1C(F)(F)F (stereo unspecified) -13.4%
COc1cc(/C=N/NC(=O)c2cccnc2)ccc1OC(=O)c1ccco1 -4.37%
CCCCN1C(=O)NC(NC(=O)c2ccco2)(C(F)(F)F)C1=O (stereo unspecified) -11.1%
COc1cc(/C=C(/NC(=O)c2ccccc2Cl)C(=O)O)cc(OC)c1OC 3.9%
Cc1ccccc1OCC(=O)N/N=C1\CCOc2c(C)cccc21 9.01%
O=C1[C@H]2[C@H]3[C@H](O)[C@H](O)C/C(=N/OC[C@@H](O)COCc4ccco4)[C@@H]3CC[C@@H]2C(=O)N1C1CCCCC1 7.51% [at 11.4 µM]
COc1ccc(-n2c(=O)c(C)nc3cnc(N4CCNCC4)nc32)cc1 -4.6%
Cc1cccc(NC(=O)c2ccc([N+](=O)[O-])o2)n1 -26.8%
COc1cccc(C(c2c(C)[nH]n(-c3ccccc3)c2=O)c2c(C)[nH]n(-c3ccccc3)c2=O)c1O 1.65%
O=C(NCc1cc(F)cc2c1OCCO2)[C@H]1C[C@@H]1[C@H](NP(=O)(c1ccccc1)c1ccccc1)c1ccccc1 -15.3%
COc1ccc(NC(=O)CC#N)cc1OC -8.73%
O=C(c1ccco1)N1CCC2(CC1)CN(c1ccccc1)C2 -1.67%
Cc1ccc(C2/C(=C(/O)c3ccccc3)C(=O)C(=O)N2CCN2CCOCC2)o1 (stereo unspecified) -22.7%
FC(F)(F)c1cc(CN2CC3(CCNCC3)C2)cc(C(F)(F)F)c1 -16.5%
COC(=O)c1c(C)nc2ccccc2c1C(=O)O 8.63%
CCCc1ccc(C2C3=C(CC(C)(C)CC3=O)NC3=C2C(=O)c2ccccc23)cc1 (stereo unspecified) 3.78%
CCOC(=O)c1c(CC(C)C)csc1NC=O -12.9%
Cc1cccc(-c2c3c(=O)n(C)c(=O)n(C)c3cn2C2CCCCC2)c1 -15.1%
Cc1cccc(NC(=O)CSc2nc(-c3ccccc3)c(C#N)c(=O)[nH]2)c1C -14.5%
Cc1nc2cnc(N(C)C)nc2n(-c2ccccc2)c1=O 0.658%
O=C(NCCc1ccccc1)C(=O)NCC1(c2ccccc2)CCCC1 22.4%
O=C1c2cccnc2C(O)N1C1CCCCC1 (stereo unspecified) 5.84%
COc1ccc2c(c1)-c1ccccc1S(=O)(=O)N2C -19.1%
O=C1CCCc2ccccc2N1Cc1cccc(Cl)c1 -28.2%
CCOc1cc(S(=O)(=O)N(Cc2ccccc2)Cc2ccccc2)c(OCC)cc1-n1cnnn1 -10.1%
Nc1c2c(nc3ccccc13)CCC[C@H]2O -6.84%
CC[C@H]1C2=C3C(CC[C@H]4C(OCc5ccc(F)cc5C(F)(F)F)OC[C@](C)([C@@H]34)N(C(=O)OC(C)(C)C)C2)C(COC)C1COC (stereo partly specified) 2.49%
O=C(Oc1ccccc1)N1CCC2(CCCN(c3ccc(-c4ccccc4)cc3)C2)CC1 3.39%
O=C(N/N=C/c1ccco1)c1ccc(Br)o1 13.5%
Cc1ccccc1OCC(=O)NC(=S)Nc1ccc(N2CCOCC2)c(Cl)c1 -1.79%
CC(=O)/C(=N\N=C(N)N)c1ccccc1 -4.42% [at 11.4 µM]
CCOC(=O)C1CCCN(C(=O)CCCOc2cc(=O)n(C)c3ccccc23)C1 (stereo unspecified) -22.4%
Cc1cccc(C)c1NC(=O)COc1cccc(/C=N/NC(=O)C(=O)NCc2ccccc2)c1 3.74%
COc1cccc(C2C(C(=O)c3cc4ccccc4o3)=C(O)C(=O)N2c2cc(C)on2)c1OC (stereo unspecified) 5.26%
Nc1ccc(CCNc2ncnc3c2ncn3[C@@H]2O[C@@H](CO)[C@H](O)[C@@H]2O)cc1 -4.1%
CCOc1ccc(C(C)=O)cc1N1C(=O)C2C3C=CC(O3)C2C1=O (stereo unspecified) -21.1%
COc1ccc(-c2nc3cnc(N4CCN(C)CC4)nc3n(CCC#N)c2=O)cc1 4.55%
Fc1ccc(-c2csc(N3CCC(c4ccccc4)C3)n2)cc1 (stereo unspecified) -23.2%
CCOc1[nH]n(-c2ccc(Cl)cc2)c(=O)c1C=Nc1ccc(Cl)cc1 1.47%
COC(=O)CSc1nc(C)cc(C(F)(F)F)c1C#N 15.4%
Cn1cc(-c2nc3cnc(Oc4ccccc4)nc3n(CCC#N)c2=O)c2ccccc21 2.05%
COC(=O)[C@H]1C[C@@H]1[C@H](NC(=O)Oc1ccc(F)cc1)c1ccccc1 -5.03%
Cc1ccc(OCC(=O)NNC(=O)c2cc3ccccc3o2)cc1 3.8%
CCOc1cc(C2CC(=O)c3c(ccc4ccccc34)N2)ccc1O (stereo unspecified) -0.911%
COc1ccc(CCNC(=O)COC(=O)c2cnc(C)cn2)cc1 -5.73%
N#Cc1cccc(NC(=O)N2CCCC3(CCN(C(=O)c4ccco4)CC3)C2)c1 3.93%
CCCCn1cnc2c(cnn2-c2ccc(F)cc2)c1=O -12.2%
Cc1nc(SCC(=O)c2ccc(Cl)s2)c2oc3ccccc3c2n1 15.2%
Cc1[nH]c(N)nc(=S)c1CCCNc1ccccc1 -8.46% [at 11.4 µM]
Nc1nc(N)c2nn(-c3ccc(C(=O)O)cc3)nc2n1 -6.74% [at 11.4 µM]
CCOC(=O)Nc1ccc(C)cc1NC(=O)OCC 10.5%
O=C(O)CCCCCn1c(SCC(=O)N2CCCC2)nc2ccsc2c1=O 3.57%
COc1cc(=O)n2c(n1)SCCC2 0.218%
COC(=O)c1scc(C)c1NC(=O)Cc1ccccc1 -2.62%
CCOc1cc(NC(=S)Nc2ccccc2)c(OCC)cc1NC(=O)c1ccc(OC)cc1 19.1%
N=c1ccn2c(n1)O[C@@H]1[C@@H](O)[C@H](CO)O[C@H]12 0.0096%
COc1cccc(-c2cncnc2NC2CCNCC2)c1 -13.3%

AC50, inactive:
N[C@H](CCC(=O)N[C@H](CSN=O)C(=O)NCC(=O)O)C(=O)O
Cc1cccc(/C(N)=N/OC(=O)CCCN2C(=O)c3ccccc3C2=O)c1

AC50, active:
CN(C)c1nc(-c2ccccc2C(F)(F)F)nc2ccccc12 10 µM
O=S(=O)(c1ccccc1)N1CCC2(CC1)CN(C(c1ccccc1)c1ccccc1)C2 2.51 µM
COC(=O)[C@@H]1C[C@H]1[C@@H](NC(=O)c1cc(C)nn1C)c1ccccc1 12.6 µM
CCOc1c(OC(C)=O)ccc(/C=C2\N=C(SCC)SC2=O)c1[N+](=O)[O-] 11.2 µM
Cc1ccc2nc(NC(=O)COC(=O)c3ccc(Br)o3)sc2c1 15.8 µM
CC(C)(C)Nc1nc(N2CCCC2)nc(N2CCCC2)n1 3.55 µM
Cc1ccc(CSC(N)=Nc2ccccc2)cc1C 0.794 µM
Cc1ccc(NC(=S)N2CCN(C3CCCCC3)CC2)cc1 14.1 µM
Nc1c(S(=O)(=O)c2ccccc2)c2nc3ccccc3nc2n1Cc1ccco1 25.1 µM
CCN(CC)CCN1C(=O)C(=O)/C(=C(/O)c2ccc(OC)cc2)C1c1cccs1 (stereo unspecified) 14.1 µM
O=C(/C=C\c1ccc2c(c1)OCO2)c1ccc(F)cc1 2 µM
CNc1nc(-c2ccccc2CN(C)C)nc2ccccc12 3.98 µM
O=C(Cn1cccc1C(=O)c1ccccc1)NCc1cccs1 5.01 µM
COc1ccc(C(CNC(=O)c2cc(=O)[nH]c3ccccc23)N2CCCC2)cc1 (stereo unspecified) 14.1 µM
CN1[C@@H](CC(=O)c2ccccc2)CCC[C@@H]1C[C@@H](O)c1ccccc1 0.251 µM
CC(C)NC(=O)N1CC2(CCN(C(=O)c3cc(C(F)(F)F)cc(C(F)(F)F)c3)CC2)C1 0.251 µM
CCN(CCCNC(=O)C1CCN(S(=O)(=O)CC)CC1)c1cccc(C)c1 25.1 µM
CCN(CC)c1ccc2c(Cl)cc(=O)oc2c1 12.6 µM
O=C1c2ccccc2-c2n[nH]c3cccc1c23 0.398 µM

AC50, 1.26 µM (active) and inactive:
CNCC[C@H](Oc1ccccc1OC)c1ccccc1
